Experimental data from PubChem BioAssay (NCATS).
Where “and” joins values, the source holds several entries; their conditions need not be identical. Equal values may be shown once. Results filed as inconclusive are left out. Calls of active or inactive are those of the source. Calls follow the shape of the dose curve; as a rule, active = well fitted curve in the direction sought with a large enough effect; inconclusive = small, poorly fitted or top-dose-only effect, or another doubt; inactive = no such curve, though single readings can be large; an effect the other way counts as inactive or inconclusive.

What was measured:
[1] = qHTS of pediatric cancer cell lines to identify multiple opportunities for drug repurposing: Primary screen for U-2 OS cells (AID 1347096); also: nearly all actives have a fitted effect of over 50% in size
Procedure, shortened: (§1)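 Cells (500-1,000/well) rested 5 h, then received compounds for 48 h; metabolically active cells were measured by CellTiter-Glo luminescence. Final concentrations spanned up to 46 µM (MIPE, 11-point) or 0.59 nM-46 µM (NPC, 8-point) in primary screens, 11-point in follow-ups.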

[2] = qHTS of pediatric cancer cell lines to identify multiple opportunities for drug repurposing: Primary screen for Saos-2 cells (AID 1347097); also: nearly all actives have a fitted effect of over 40% in size
Procedure, shortened: (§2)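 Primary screen of approved and investigational compounds on cells in growth media at 37 degrees C, 5% CO2. MIPE set at 11-point and NPC set at 8-point dilutions; viability scored by ATP-based luminescence at 48 hours.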

[3] = qHTS of pediatric cancer cell lines to identify multiple opportunities for drug repurposing: Primary screen for SK-N-SH cells (AID 1347098); also: nearly all actives have a fitted effect of over 65% in size
Procedure, shortened: as §1

[4] = qHTS of pediatric cancer cell lines to identify multiple opportunities for drug repurposing: Primary screen for NB1643 cells (AID 1347099); also: nearly all actives have a fitted effect of over 50% in size
Procedure, shortened: as §2

[5] = qHTS of pediatric cancer cell lines to identify multiple opportunities for drug repurposing: Primary screen for LAN-5 cells (AID 1347100)
Procedure, shortened: as §1

[6] = qHTS of pediatric cancer cell lines to identify multiple opportunities for drug repurposing: Primary screen for BT-12 cells (AID 1347101); also: nearly all actives have a fitted effect of over 25% in size
Procedure, shortened: as §1

[7] = qHTS of pediatric cancer cell lines to identify multiple opportunities for drug repurposing: Primary screen for Rh18 cells (AID 1347102); also: nearly all actives have a fitted effect of over 65% in size
Procedure, shortened: as §1

[8] = qHTS of pediatric cancer cell lines to identify multiple opportunities for drug repurposing: Primary screen for OHS-50 cells (AID 1347103); also: nearly all actives have a fitted effect of over 40% in size
Procedure, shortened: as §1

[9] = qHTS of pediatric cancer cell lines to identify multiple opportunities for drug repurposing: Primary screen for RD cells (AID 1347104); also: nearly all actives have a fitted effect of over 55% in size
Procedure, shortened: as §2

[10] = qHTS of pediatric cancer cell lines to identify multiple opportunities for drug repurposing: Primary screen for MG 63 (6-TG R) cells (AID 1347105); also: nearly all actives have a fitted effect of over 50% in size
Procedure, shortened: as §2

Measured: Potency
Potency is read from the fitted curve at half-maximal effect.

Cc1oc(=O)oc1CN1CCN(c2cc3c(cc2F)c(=O)c(C(=O)O)c2n3C(C)S2)CC1 (stereo unspecified)
inactive: all assays above

N[C@@H](C(=O)N[C@@H]1C(=O)N2C(C(=O)O)=C(Cl)CS[C@H]12)c1ccccc1
inactive: all assays above

O=c1oc2c(O)c(O)cc3c(=O)oc4c(O)c(O)cc1c4c23
not listed: [6] | [9]
inactive: all other assays above

CN1CCN(c2c(F)cc3c(=O)c(C(=O)O)cn(CCF)c3c2F)CC1
inactive: all assays above

CCN(CC)CC#CCOC(=O)C(O)(c1ccccc1)C1CCCCC1 (stereo unspecified)
not listed: [5] | [6] | [8]
inactive: all other assays above

N[C@@H](Cc1ccc(O)c(O)c1)C(=O)O
not listed: [4]
inactive: all other assays above

NC1(c2ccc(-c3nc4ccn5c(=O)[nH]nc5c4cc3-c3ccccc3)cc2)CCC1
active: [2] 10.5 µM | [3] 19.2 µM and 17.2 µM | [5] 3.72 µM | [6] 21.7 µM and 24.6 µM | [7] 16.8 µM | [8] 344 nM and 692 nM | [9] 16.6 µM and 13.3 µM | [10] 7.43 µM and 13.3 µM
inactive: [1]

COc1nc(N)nc2c1ncn2[C@@H]1O[C@H](CO)[C@@H](O)[C@@H]1O
inactive: all assays above

O=C(N[C@H](CO)[C@H](O)c1ccc([N+](=O)[O-])cc1)C(Cl)Cl
not listed: [3] | [10]
inactive: all other assays above

COc1cc(NCc2ccc3nc(N)nc(N)c3c2C)cc(OC)c1OC
active: [1] 3.72 µM | [2] 11.8 µM | [4] 14.8 µM | [5] 16.6 µM | [6] 2.17 µM and 55 nM | [8] 19300 nM | [9] 4.18 µM and 119 nM
inactive: [7]

Cc1onc(-c2ccccc2Cl)c1C(=O)N[C@@H]1C(=O)N2[C@@H]1SC(C)(C)[C@@H]2C(=O)O
inactive: all assays above

Nc1[nH]c(=O)ncc1F
not listed: [5] | [10]
inactive: all other assays above

CCc1c2c(nc3ccc(OC(=O)N4CCC(N5CCCCC5)CC4)cc13)-c1cc3c(c(=O)n1C2)COC(=O)[C@]3(O)CC
inactive: [1]
active: [2] 1.5 µM and 1.32 µM | [4] 841 nM and 1.66 µM | [5] 1.33 µM and 372 nM | [6] 2.43 µM | [7] 18.7 µM | [8] 769 nM

Cc1ccnc2c1NC(=O)c1cccnc1N2C1CC1
not listed: [3] | [10]
inactive: all other assays above

CC1(C)[C@H](C(=O)O)N2C(=O)C[C@H]2S1(=O)=O
inactive: all assays above

COc1cc(NS(=O)(=O)c2ccc(N)cc2)nc(OC)n1
inactive: all assays above

CC[C@H](NC(C)C)[C@H](O)c1ccc(O)c2[nH]c(=O)ccc12
inactive: all assays above

COc1ccc(-c2ccc3cc(C(=O)O)ccc3c2)cc1C12CC3CC(CC(C3)C1)C2
active: [2] 18.7 µM | [8] 15.3 nM
not listed: [5] | [10]
inactive: all other assays above

O=C(O)CCn1c2c(c3ccccc31)C[C@H](NS(=O)(=O)c1ccc(F)cc1)CC2
inactive: all assays above

COc1ncnc(NS(=O)(=O)c2ccc(N)cc2)c1OC
inactive: all assays above

CCCOc1ccc(C(=O)OCCN(CC)CC)cc1N
inactive: all assays above

O=C(O)C1CCCN(CCC=C(c2ccccc2)c2ccccc2)C1 (stereo unspecified)
not listed: [3] | [10]
inactive: all other assays above

CN(C)CCc1c[nH]c2ccc(C[C@H]3COC(=O)N3)cc12
inactive: all assays above

CO[C@@H]1[C@@H](OC(N)=O)[C@@H](O)[C@H](Oc2ccc3c(O)c(NC(=O)c4ccc(O)c(CC=C(C)C)c4)c(=O)oc3c2C)OC1(C)C
inactive: all assays above

O=NN(CCCl)C(=O)NC1CCCCC1
inactive: all assays above

Nc1nc(=S)c2[nH]cnc2[nH]1
inactive: [10]
active: [1] 1.68 µM and 2.35 µM | [2] 7.5 µM and 4.69 µM | [3] 6.87 µM and 5.41 µM | [4] 2.99 µM and 3.32 µM | [5] 2.35 µM | [6] 8.71 µM and 7.69 µM | [7] 13.3 µM | [8] 872 nM and 1.72 µM

C1CCC(C(CC2CCCCN2)C2CCCCC2)CC1 (stereo unspecified)
inactive: [1]
active: [2] 13.3 µM and 33.2 µM | [3] 15.4 µM | [4] 21.1 µM | [6] 5.5 µM and 30.6 µM | [7] 16.8 µM and 26.4 µM | [8] 13.8 µM and 19.3 µM | [9] 21.1 µM and 29.6 µM | [10] 26.6 µM

CCCCOc1ccc(CC(=O)NO)cc1
inactive: [6] | [10]
active: [1] 26.6 µM | [2] 23.5 µM | [3] 19.2 µM | [5] 23.5 µM | [9] 15 µM and 26.4 µM

Cc1cccc(Nc2ccncc2S(=O)(=O)NC(=O)NC(C)C)c1
inactive: all assays above

C[C@@H](CN1CC(=O)NC(=O)C1)N1CC(=O)NC(=O)C1
active: [5] 4.18 µM
not listed: [4] | [9] | [10]
inactive: all other assays above

O=P(O)(O)C(O)(Cc1cccnc1)P(=O)(O)O
inactive: all assays above

CCC(=O)O[C@]1(C(=O)CCl)[C@@H](C)C[C@H]2[C@@H]3CCC4=CC(=O)C=C[C@]4(C)[C@@]3(F)[C@@H](O)C[C@@]21C
not listed: [6] | [8]
inactive: all other assays above

CC1=NN(c2ccccc2)C(=O)C1
not listed: [3] | [10]
inactive: all other assays above

CC(C)OC(=O)C(C(=O)OC(C)C)=C1SC=CS1
not listed: [8]
inactive: all other assays above

NC(N)=NC(N)=NCCc1ccccc1
active: [6] 19.3 µM | [8] 11 µM and 3.85 µM
not listed: [3] | [9]
inactive: all other assays above

O=C(O)c1cccnc1
not listed: [3]
inactive: all other assays above

CNNCc1ccc(C(=O)NC(C)C)cc1
not listed: [3] | [10]
inactive: all other assays above

C[C@@H]1C[C@H]2[C@@H]3CCC4=CC(=O)C=C[C@]4(C)[C@@]3(Cl)[C@@H](O)C[C@]2(C)[C@@]1(OC(=O)c1ccco1)C(=O)CCl
active: [1] 14.8 µM | [2] 14.8 µM | [4] 2.64 µM | [5] 10.5 µM | [6] 27.6 µM and 9.68 µM | [8] 15.5 µM and 15.3 µM | [9] 8.33 µM | [10] 23.5 µM

CC1=CC(=O)c2ccccc2C1=O
active: [2] 18.7 µM | [4] 16.6 µM | [5] 16.8 µM and 23.5 µM | [9] 18.7 µM
inactive: [1] | [6] | [7] | [10]

CNC1CCCN(c2c(F)cc3c(=O)c(C(=O)O)cn(C4CC4)c3c2OC)C1 (stereo unspecified)
not listed: [3] | [4]
inactive: all other assays above

CC(C)NCC(O)c1ccc(NS(C)(=O)=O)cc1 (stereo unspecified)
not listed: [3]
inactive: all other assays above

COc1c(N2CCNC(C)C2)c(F)cc2c(=O)c(C(=O)O)cn(C3CC3)c12 (stereo unspecified)
not listed: [3]
inactive: all other assays above

CC(C(=O)O)c1ccc2c(c1)CC(=O)c1ccccc1S2 (stereo unspecified)
inactive: [1] | [2] | [5] | [7]
